Dicer inh = inhibitors of Dicer pre-microRNA processing, primary screen, biochemical, cat-ELCCA, chemiluminescence. Endoribonuclease Dicer (Homo sapiens), Q9UPY3. cat-ELCCA pre-miR-21 Dicer processing; hits give high values. z-score at 25 µM. 47,000 compounds, 6% hits; in the data active = z-score above about 3, passing the limit was not always enough;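 note: higher signal means more uncleaved substrate so more Dicer inhibition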
Of the large screens only hits and unclear results are named; the others gave an inactive call; ! = a repeat was not active. Shown is part of a subset that was picked to be rich in hits.

O=c1sc2ccccc2n1CCOc1ccccc1Cl	none
CCOC(=O)c1cc2n(n1)C(C(F)(F)F)CC(c1ccccc1)N2 (configuration not stated)	none
Cc1nc2ccccc2c(C(=O)O)c1C(=O)O	none
Nc1ccccc1Sc1nc2cc(Cl)ccc2s1	none
O=c1cc(-c2ccccc2)oc2ccc(-c3nn[nH]n3)cc12	none
CCCCN(C)CC(O)Cn1c2ccc(Cl)cc2c2cc(Cl)ccc21 (configuration not stated)	none
O=C(Nc1ccc2c(c1)OCCO2)c1cc2ccccc2o1	none
Cc1[nH]c2ccccc2c1C(=O)CN1CCOCC1	none
COc1nc(C)nc(N/C=C2\C(=O)c3ccccc3N(C)S2(=O)=O)n1	none
CC1CCCN(S(=O)(=O)c2cc(Cl)c(Cl)cc2Cl)C1 (configuration not stated)	none
CN(C)CCCNC(=O)C(=O)Nc1ccccc1Oc1ccc(Cl)cc1Cl	none
CN1N=C(c2ccccc2)CSC1=Nc1ccc(OC(F)(F)F)cc1	none
COc1ccc2[nH]c(C)c(CN3CCC(C)CC3)c(=O)c2c1	Dicer inh 3.48
O=S(=O)(c1ccc2ccccc2c1)N1CCN(C2CCN(Cc3ccccc3)CC2)CC1	Dicer inh 3.2
COc1ccc(/C=C/c2nc3n(n2)C=COc2ccccc2-3)cc1	none
CCCCCOC(=O)C1=C(C)NC2=C(C(=O)CC(C)(C)C2)C1c1ccc2c(c1)OCO2 (configuration not stated)	none
COC(=O)c1sc(N2CCCC2)c(C#N)c1-c1cccs1	none
Cn1cccc1CNCC(O)C(F)(F)F (configuration not stated)	none
COc1cccc2c1OC(C(C)C)N1N=C(c3cc(Cl)ccc3O)CC21 (configuration not stated)	none
Cc1nnc(Nc2ccc(Cl)cc2)s1	none
O=C(c1ccc(F)cc1)C(C(=O)N1CCN(C/C=C/c2ccccc2)CC1)n1ccccc1=O (configuration not stated)	none
Cn1cccc1CNCc1cccnc1	none
NC(CCCP(=O)(O)O)C(=O)O (configuration not stated)	Dicer inh 3.2
CSc1nnc(-c2csc(S(=O)(=O)Nc3cccc(C(F)(F)F)c3)c2)n1C	none
O=C(Nc1ccc(Cl)cc1)Nc1nnc(C(F)(F)F)s1	none
CCc1ccc2nc3c(cc2c1)c(=O)n(C)c(=O)n3C	none
COc1ccc(CN2CCN(Cc3ccc4c(c3)OCO4)CC2)cc1	none
COc1ccc(C2/C(=C(\O)c3ccccc3)C(=O)C(=O)N2CCCn2ccnc2)c(OC)c1 (configuration not stated)	none
COc1cccc(C(=O)NCCN2CCN(c3ccc(Cl)cc3)CC2)c1	Dicer inh 3.9
CC(C)(C)NC(=O)c1cc2n(n1)C(C(F)(F)F)CC(c1ccco1)N2 (configuration not stated)	none
CCCCOC(=O)C1=C(C)NC2=C(C(=O)CCC2)C1c1cc(Br)c(O)c(OCC)c1 (configuration not stated)	Dicer inh 3.2
CN(C)C(=O)c1ccc(C(C)(C)C)cc1	none
COc1cc(S(=O)(=O)Nc2ccccn2)ccc1Br	none
Brc1ccccc1CN1CCN(Cc2ccco2)CC1	none
CSc1nc(CSc2ccc(Cl)cc2)nc(C2CC2)c1C#N	none
COC(=O)CSC1=C(C#N)C(c2ccc(O)cc2)CC(=O)N1 (configuration not stated)	none
O=C(CSc1nc2cc(Cl)c(Cl)cc2[nH]1)c1ccccc1	none
CC(=O)c1c(O)c2ccccc2n(C)c1=O	none
CCOC(=O)CSc1nc(-c2ccccc2)cn1-c1ccccc1	none
Cc1cc2c(cc1C)CSC(C)(c1ccc([N+](=O)[O-])cc1)SC2	none
COC(=O)c1ccc(OC(=O)CSc2nc3ccccc3s2)cc1	none
COC(=O)C1=C(C)NC2=C(C(=O)CC(c3ccc(OC)cc3)C2)C1c1ccc(OC)cc1 (configuration not stated)	none
COC(=O)CSc1nc(NC(C)=O)nc(C)c1Br	Dicer inh 3.1
CCN(CC)Cc1c(C)[nH]c2ccc(C)cc2c1=O	none
CN(C1CC2C=CC1C2)S(=O)(=O)c1cc(C(F)(F)F)cc(C(F)(F)F)c1 (configuration not stated)	none
O=C(Nc1cccc(O)c1)c1cc2n(n1)C(C(F)(F)F)CC(c1ccco1)N2 (configuration not stated)	Dicer inh 3.33
CC(=O)Oc1ccc2c(c1)oc(=O)c1ccccc12	none
CCOc1ccc(Cl)cc1S(=O)(=O)NCc1ccccn1	none
COc1ccc(NC(=O)c2cnn3c2NC(c2ccco2)CC3C(F)(F)F)c(OC)c1 (configuration not stated)	none
COc1cc(Br)c(C[N+]2(CCOCCC3CC[C@H]4C[C@@H]3C4(C)C)CCOCC2)cc1OC (some centres not stated)	none
CSc1ccc(CN2CCN(S(=O)(=O)c3ccc4ccccc4c3)CC2)cc1	Dicer inh 3.4
Cc1cc(Cl)cc(Cl)c1CN(C)C(=O)c1cnc(Oc2ccccc2)cc1C(F)(F)F	none
CN(NC(=O)c1ccc(Cl)cc1)c1ncccc1[N+](=O)[O-]	none
O=C(CSc1ncc(Sc2ncccn2)c(-c2ccc(Cl)cc2)n1)c1ccc(Cl)cc1	none
CC(C)c1ccc(NCN2C(=O)c3ccccc3C2=O)cc1	none
COc1ccc(C2CC(=O)C3=C(C2)Nc2ccccc2NC3c2ccc(OC)cc2OC)cc1 (configuration not stated)	Dicer inh 3
CN(C)S(=O)(=O)c1ccc2c(c1)C(=O)c1cc(S(=O)(=O)N(C)C)ccc1-2	none
COc1ccc2c(=O)c(Oc3ccccc3Br)coc2c1	Dicer inh 4.7
Cn1c(=O)c2c(nc(NCCc3ccc(O)cc3)n2C)n(C)c1=O	none
CCOC(=O)c1c(N(C)S(C)(=O)=O)sc(C)c1C	Dicer inh 3.6
O=C(NNc1c(Cl)cccc1Cl)c1sccc1Cl	none
O=S(=O)(Nc1ccc(Oc2ncnc3cc(Cl)ccc23)nc1)c1ccc(S(=O)(=O)c2ccccc2)s1	none
CCSc1nnc2c(n1)OC(c1ccc(O)c(OC)c1)Nc1ccccc1-2 (configuration not stated)	none
CCCc1cnc(N2CCCN(C(=S)Nc3ccc(C)cc3C)CC2)nc1	none
CCOC(=O)c1c(NC(C)=O)sc2c1CCCC2O (configuration not stated)	none
CC(C)c1nn(-c2cccc(C(F)(F)F)n2)c(=O)o1	none
CC(C)CC(NC(=O)Cc1ccsc1)C(=O)N/N=C/c1cccs1 (configuration not stated)	none
CCN1C(=O)C2(/C(=C(/O)c3ccc(C)cc3)C(=O)C(=O)N2CCCN(C)C)c2ccccc21 (configuration not stated)	none
O=C(OCCN=C1NS(=O)(=O)c2ccccc21)c1ccc(S(=O)(=O)N2CCOCC2)cc1	none
O=C1CC(c2ccccc2Cl)c2cc3c(cc2N1)CCC3 (configuration not stated)	none
COC(=O)c1ccc(C2C(C#N)=C(N)Oc3n[nH]c(-c4ccc5c(c4)OCO5)c32)cc1 (configuration not stated)	none
O=C(Nc1ccccc1F)c1cc2n(n1)C(C(F)(F)F)CC(c1ccco1)N2 (configuration not stated)	none
CSC(N)=Nc1ccc(Cl)cc1	Dicer inh 3!
Cc1cc(NS(=O)(=O)c2ccc(Nc3nc(-c4ccc(Cl)cc4)cs3)cc2)no1	none
COc1cc(/C=N/N=C2/NC(=O)CS2)cc(OC)c1	none
O=C(CSc1nnnn1-c1ccccc1)N1CCN(S(=O)(=O)c2ccccc2)C1	none
CSc1nn2c(=O)c(Cc3ccccc3)nnc2s1	Dicer inh 3.2
Cc1ccc2c(c1C)NC(=O)CC(c1ccccc1O)=N2	none
C=CCN1C(=O)C2(/C(=C(/O)c3ccc(OC)cc3)C(=O)C(=O)N2CCCN(C)C)c2ccccc21 (configuration not stated)	Dicer inh 3.6
Nc1cccc(NC(=O)c2ccccc2O)c1	Dicer inh 5.9
CN(C)CCN1CNc2c(c(=O)n(C)c(=O)n2C)C1	Dicer inh 3.5
CC(C)c1cc(Br)c(NC(=O)Nc2ccc3ccccc3n2)c(Br)c1	none
Cc1nc2ccccc2c2c1C(=O)N(c1ccccc1C(=O)OCC(=O)C(C)(C)C)C2=O	Dicer inh 4.7
Cc1noc(C)c1NC(=O)NC1CCCCNC1=O (configuration not stated)	none

Screens (PubChem)
